The text below walks through data of PubChem BioAssay (NCI).

Structures are written as SMILES. Compounds without any hit were thinned out: in the full panel of roughly 83,000, 20% have a hit.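 For each line, cells grew in 96-well plates with the test compound present at a single concentration for 48 hours.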 Unmarked numbers belong to inactive results. Calls of active or inactive are those of the source. How the source made its calls: active means growth percent below 10; inactive means the rest.

What all share (test): NCI-60 one-dose screen, 48 h (100 = growth as untreated, 0 = no growth, -100 = all killed)
Conditions in all cases: 10 µM unless noted

For assay [1], the system named is SR leukemia.
The test system of assay [2] is RPMI-8226 leukemia.
The subject of assay [3] is OVCAR-8 ovarian.
In assay [4] the test system is OVCAR-5 ovarian.
The subject of assay [5] is OVCAR-4 ovarian.
The test system of assay [6] is SK-OV-3 ovarian.
Assay [7] concerns OVCAR-3 ovarian.
Assay [8] relates to NCI/ADR-RES ovarian.
In assay [9] the test system is IGROV1 ovarian.
In assay [10] the test system is HS 578T breast.

Turning to `Cc1ccccc1NC(=O)Nc1nc2ccc([N+](=O)[O-])cc2s1`, the growth in assay [1] is 6.41% (active); in [2] it was 5.55% (active); in assay [3] it was 9.56% (active); in assay [4] it was 16.9%; in assay [5], 3.62% (active); in assay [6], -19.4% (active). Moreover, the growth was 10.1% in assay [7] and 6.24% (active) in [8].

For the compound `CCc1cc(OC(=O)N2CCC(N3CCCCC3)CC2)ccc1Nc1cc(-c2ccc(-n3cccn3)cc2)[nH]n1`, the growth in [1] was -9.25% (active); in assay [2], 20.9%; in [3] it was 86.2%; in assay [4], 87.4%; in [5], 85.3%; in assay [6], 85.9%. For the same compound, the growth in assay [9] was 56.9%; in [8] it was 82.5%.

For the compound `O=C(N/N=C/c1cc2ccccc2nc1Cl)c1cc(-c2nc3ccccc3[nH]2)nc2ccccc12`, the growth was 83.6% in assay [1]; 82.7% in assay [2]; 96.3% in [3]; 106% in assay [4]; 86.3% in assay [5]; 106% in assay [6]. The figures for the growth in assay [10] and in assay [8] were 108% and 93.3%, respectively.

For the compound `CN1CCN(c2ccc(Nc3nc(NCCNS(=O)(=O)c4ccc5ccccc5c4)c4sccc4n3)cc2)CC1`, the growth is -21.3% (active) in assay [1]; 49.8% in assay [2]; 60.3% in assay [3]; 90.1% in [4]; 82.3% in assay [5]; 128% in assay [6]. The growth was 82.3% in [9] and 90.3% in assay [8].

With `N#Cc1c(-c2cccs2)cc(-c2cnccn2)nc1SCC(=O)N/N=C/c1ccccc1`, the growth in [1] is 55.9%; in [2], -23.7% (active); in assay [3], 43.4%; in assay [4], 87.2%; in assay [5] it was 3.09% (active); in [6], 106%. For the same compound, the growth in [7] is 27.7%; in assay [10] it was 40.7%; in assay [8], 37%.

In the case of `O=C1[C@@H]2Cc3c([nH]c4ccccc34)[C@@H](c3ccc(Cl)cc3)N2C(=O)CN1C1CCN(Cc2c(F)cccc2F)CC1`, the growth was -4.42% (active) in [1]; 12.5% in assay [2]; 43.7% in assay [3]; 59.4% in assay [4]; 44.8% in assay [5]; 68.5% in assay [6]. Besides, the growth in assay [9] was 25.6%; in assay [8] it was 42.5%.

Regarding `O=C(/C=C/c1cccc(Br)c1)c1cccc(OCCCCOc2cccc(C(=O)/C=C/c3cccc(Br)c3)c2)c1`, the growth is 98.5% in assay [1]; 56.8% in [2]; 105% in [3]; 104% in assay [4]; 109% in assay [5]; 107% in assay [6]. Moreover, the growth in assay [7] was 105%; in assay [10], 101%; in [8] it was 106%.

Consider `O=S(=O)(Oc1ccc(-c2cn3ccoc3n2)cc1)C1CCCCC1`, for which the growth in assay [1] is 85.6%; in [2], 93.3%; in [3], 100%; in assay [4] it was 102%; in assay [5], 107%; in assay [6], 102%. For the same compound, the growth was 108% in [9] and 97.8% in assay [8].

Take `O=S(=O)(NCCCNc1nccc(-c2[nH]c(-c3ccccc3)nc2-c2ccc(F)c(O)c2)n1)c1cccc2ccccc12`: the growth is 28.6% in assay [1]; 4.6% (active) in assay [2]; 54.3% in assay [3]; 146% in [4]; 81.9% in [5]; 103% in assay [6]. In addition, the values for the growth in assay [7], in assay [10] and in assay [8] were 88.4%, 40.7% and 91.1%, respectively.

On to `O=C(CN1CCN(c2cc(=O)[nH]c3ccc(F)cc23)CC1)N(c1ccccc1)c1ccccc1`, for which the growth in [1] is 90.8%; in assay [2] it was 115%; in assay [3], 108%; in assay [4], 102%; in [5], 101%; in [6], 109%. Further, the growth in [7] was 109%; in assay [10], 101%; in assay [8], 102%.

As for `CN1CCN(Cc2ccc(NC(=O)c3cncc(C#Cc4cnc5ccc(OCC(F)F)nn45)c3)cc2C(F)(F)F)CC1`, the growth was -24.3% (active) in assay [1]; -21.7% (active) in assay [2]; -74.6% (active) in [3]; -47.1% (active) in assay [4]; -62.6% (active) in [5]; -24.2% (active) in assay [6]. The growth in assay [8] is -28.1% (active).

In the case of `Clc1ccc2c(N/N=C/c3c[nH]c4ccccc34)ccnc2c1`, the growth is 2.13% (active) in [1]; -25% (active) in assay [2]; -68% (active) in [3]; -83.9% (active) in assay [4]; -85.6% (active) in assay [6]; -87.2% (active) in [9]. Moreover, the growth in assay [10] is -47% (active); in [8], -71.8% (active).

`CCN(CC)S(=O)(=O)c1ccc(-c2nc(C(Cl)Cl)nc3cc(-c4ccc(F)cc4)nn23)cc1`: the growth in assay [1] is 30.8%; in assay [2], 6.42% (active); in assay [3], 27.6%; in assay [4], 51.6%; in assay [6], 42.7%; in assay [9], 56.9%. The results for the growth in assay [7], in assay [10] and in assay [8] were 16.8%, 36.4% and 23.5%, respectively.

`Brc1ccc(-c2cc(-c3ccc4c(c3)OC=CO4)n[nH]2)s1`: the growth in assay [1] was 54.7%; in assay [2] it was 93.6%; in assay [3], 96.4%; in assay [4], 105%; in [6] it was 88.1%; in [9], 81%. Also, the growth is 92.2% in assay [10] and 76.8% in assay [8].

On to `O=C(CCCCCCNC(=O)C(O)(O)C(F)(F)F)Nc1ccc(Cl)cc1`, for which the growth in assay [1] was 12.1%; in assay [2], 20.1%; in [3] it was 11.9%; in [4], 9.85% (active); in assay [6] it was -6.99% (active); in assay [9] it was 27.8%. For the same compound, the figures for the growth in assay [7], in assay [10] and in [8] were 24.9%, 33.2% and 24.6%, respectively.
